Several values for one entry are separate records, joined by “and”; a condition that tells them apart may be missing. Identical values can stand only once. Values without a mark were called inactive. Records with an inconclusive call do not appear. A call without a number means that no potency is given here. Activity calls are given as the source filed them. Unless noted, calls come from the whole dose curve; as a rule, active = well fitted curve in the direction sought with a large enough effect in the repeat runs; inconclusive = weak or mixed curves; inactive = no such curve, though single readings can be large; an effect the other way counts as inactive or inconclusive.
Key:
[1] = target: Thyrotropin-releasing hormone receptor (Homo sapiens) (UniProt P34981); experiment: qHTS assay to identify small molecule agonists of the thyrotropin-releasing hormone receptor (TRHR) signaling pathway (AID 1346891; calls by dose curve;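 note: HEK293 cells expressing TRHR with calcium dye readout; series mostly up to about 58 µM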)
How it was run: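 Overnight-plated (18 h, 37 °C, 5% CO2) TRHR-Hek293 cells; 2 h calcium dye at 37 °C; compound in DMSO; 3-min kinetic fluorescence read.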

[2] = Human pregnane X receptor (PXR) small molecule agonists, qHTS cell viability counter screen (AID 1346977); note: nearly all actives have a fitted effect of over 50% in size
How it was run: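 After a 5hr pre-incubation, PXR-Luc HepG2 cells received compounds plus positive control in DMSO and were kept 24hr at 37C. Cell viability was quantified by fluorescence from CellTiter-Fluor added for the final hour.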

[3] = Caspase-3/7 induction in HepG2 cells by small molecules, qHTS assay (AID 1346978); note: nearly all actives have a fitted effect of over 15% in size
How it was run: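 Wild-type HepG2 cells (2,000/well) were settled 5 h at 37 C, 5% CO2, then exposed to compounds in DMSO for 17 h. Caspase-3/7 activity was read by luminescence 30 min after adding Caspase-Glo 3/7 reagent at room temperature.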

[4] = Caspase-3/7 induction in CHO-K1 cells by small molecules, qHTS cell viability counter screen (AID 1346979); note: nearly all actives have a fitted effect of over 35% in size; note: potency is the fitted concentration of half-maximal effect
How it was run: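 Multiplexed with Caspase-Glo 3/7 in CHO-K1 cells, this counter screen added CellTiter-Fluor after 16hr of compound exposure and recorded fluorescence 1hr later.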

[5] = Caspase-3/7 induction in CHO-K1 cells by small molecules, qHTS assay (AID 1346980); note: nearly all actives have a fitted effect of over 15% in size
How it was run: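 Wild-type cells were seeded at 1,500 per well and settled 5 hr at 37 C, 5% CO2, then exposed to DMSO-dissolved compounds for 17 hr. Caspase-Glo 3/7 reagent was added, and luminescence was read after 30min at room temperature.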

[6] = Caspase-3/7 induction in HepG2 cells by small molecules, qHTS cell viability counter screen (AID 1346981); note: series mostly up to about 92 µM; nearly all actives have a fitted effect of over 30% in size
How it was run: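 Counter screen for cytotoxicity: HepG2 exposed 16 hr to compounds, then CellTiter-Fluor viability signal (fluorescence, 1 hr reagent incubation).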

[7] = target: Nuclear receptor subfamily 1 group I member 2 (Homo sapiens) (UniProt O75469); experiment: Human pregnane X receptor (PXR) small molecule agonists, qHTS assay (AID 1346982); note: nearly all actives have a fitted effect of over 35% in size; note: potency is the fitted concentration of half-maximal effect
How it was run: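 Luminescence (ONE-Glo, 30 min RT) after 24 hr compound exposure of PXR-Luc HepG2 cells; cells rested 5 hr post-plating in 5% charcoal-stripped FBS medium.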

[8] = target: Acetylcholinesterase (Homo sapiens) (UniProt P22303); experiment: Acetylcholinesterase (AChE) small molecule antagonists: colormetric cell-based qHTS assay (AID 1347395; calls by dose curve; note: nearly all actives have a fitted effect of over 30% in size; note: potency is the fitted concentration of half-maximal effect)
How it was run: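 In this cell-based qHTS, attached SH-SY5Y cells were treated with test chemicals for 30 min, after which acetylthiocholine hydrolysis was followed by DTNB colour development over 90 min at 37 C.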

Chain of Thyrotropin-releasing hormone receptor (Homo sapiens) (P34981 whole entry, looked up): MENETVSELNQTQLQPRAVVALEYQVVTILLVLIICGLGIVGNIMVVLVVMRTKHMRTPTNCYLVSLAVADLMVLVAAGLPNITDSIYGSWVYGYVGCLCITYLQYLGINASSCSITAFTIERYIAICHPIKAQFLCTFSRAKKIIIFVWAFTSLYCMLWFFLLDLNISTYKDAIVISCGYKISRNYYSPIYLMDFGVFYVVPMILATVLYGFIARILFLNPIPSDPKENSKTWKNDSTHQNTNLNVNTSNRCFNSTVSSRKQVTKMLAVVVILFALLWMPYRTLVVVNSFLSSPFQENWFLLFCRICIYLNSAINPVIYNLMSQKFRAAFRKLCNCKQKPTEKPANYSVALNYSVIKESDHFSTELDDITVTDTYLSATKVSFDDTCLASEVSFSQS
Chain of Acetylcholinesterase (Homo sapiens) (P22303 whole entry, looked up): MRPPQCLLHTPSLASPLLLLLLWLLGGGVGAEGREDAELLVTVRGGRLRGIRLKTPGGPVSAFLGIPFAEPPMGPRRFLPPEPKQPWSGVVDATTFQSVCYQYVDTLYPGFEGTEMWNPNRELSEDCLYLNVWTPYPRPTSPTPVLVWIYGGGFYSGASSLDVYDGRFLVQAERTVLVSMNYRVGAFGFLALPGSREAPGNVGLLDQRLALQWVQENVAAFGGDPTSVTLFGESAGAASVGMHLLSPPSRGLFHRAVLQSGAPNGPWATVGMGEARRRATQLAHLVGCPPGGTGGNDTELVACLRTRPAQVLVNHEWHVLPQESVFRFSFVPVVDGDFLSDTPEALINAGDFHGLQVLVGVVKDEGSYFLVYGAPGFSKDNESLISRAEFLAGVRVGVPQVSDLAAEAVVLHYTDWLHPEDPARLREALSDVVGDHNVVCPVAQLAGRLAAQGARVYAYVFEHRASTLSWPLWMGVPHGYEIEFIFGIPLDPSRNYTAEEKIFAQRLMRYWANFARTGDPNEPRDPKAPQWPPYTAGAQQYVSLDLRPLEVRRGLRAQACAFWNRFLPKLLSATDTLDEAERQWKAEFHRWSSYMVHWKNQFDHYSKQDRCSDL
Chain of Nuclear receptor subfamily 1 group I member 2 (Homo sapiens) (O75469 whole entry, looked up): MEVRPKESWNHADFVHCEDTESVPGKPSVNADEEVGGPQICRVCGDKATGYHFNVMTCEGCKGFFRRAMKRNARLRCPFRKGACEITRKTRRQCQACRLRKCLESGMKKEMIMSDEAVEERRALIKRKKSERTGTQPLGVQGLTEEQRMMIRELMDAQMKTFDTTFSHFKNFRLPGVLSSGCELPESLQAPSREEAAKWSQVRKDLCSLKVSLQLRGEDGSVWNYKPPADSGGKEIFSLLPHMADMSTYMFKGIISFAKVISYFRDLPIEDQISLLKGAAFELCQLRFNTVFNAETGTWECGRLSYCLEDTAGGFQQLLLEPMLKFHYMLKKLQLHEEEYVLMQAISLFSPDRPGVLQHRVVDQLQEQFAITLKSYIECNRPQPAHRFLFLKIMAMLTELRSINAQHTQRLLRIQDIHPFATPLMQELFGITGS

Row | Structure (SMILES) | outcome [1] | Potency [2] | outcome [3] | Potency [4] | outcome [5] | Potency [6] | Potency [7] | Potency [8]
1 | NNCc1ccccc1 | inactive | inactive | inactive | inactive | inactive | inactive | 55.5 µM (active) | inactive
2 | CC(C)NCC(O)c1ccc([N+](=O)[O-])cc1 (centres undefined) | inactive | inactive | inactive | inactive | inactive | inactive | inactive | inactive
3 | CCC(CC)(CNC(=O)CCCO)c1cccc(OC)c1 | inactive | inactive | inactive | inactive | inactive | inactive | inactive | inactive
4 | O=P(O)(O)c1ccccc1 | inactive | inactive | inactive | inactive | inactive | inactive | inactive | inactive
5 | C1CN2CCC1CC2 | inactive | inactive | inactive | inactive | inactive | inactive | inactive | inactive
6 | CC(C)(C)C(=O)C(Cl)Cl | inactive | inactive | inactive | inactive | inactive | inactive | inactive | inactive
7 | O=c1[nH]c2ccccc2o1 | inactive | inactive | inactive | inactive | inactive | inactive | inactive | inactive
8 | CN(C)C1CCCCC1 | inactive | inactive | inactive | inactive | inactive | inactive | inactive | inactive
9 | O=C(Cl)c1ccccc1 | inactive | inactive | inactive | inactive | inactive | inactive | inactive | inactive
10 | CCOC(=O)Nc1cccc(OC(=O)Nc2ccccc2)c1 | inactive | inactive | inactive | inactive | inactive | inactive | 30.6 µM (active) | inactive
11 | CCC(C)C(C)(COC(N)=O)COC(N)=O (centres undefined) | inactive | inactive | inactive | inactive | inactive | inactive | inactive | inactive
12 | COP(=O)(OC)O/C(C)=C/C(=O)N(C)C | inactive | inactive | inactive | inactive | inactive | inactive | inactive | 40.2 µM (active)
13 | CC#Cc1cc(C)nc(Nc2ccccc2)n1 | inactive | inactive | inactive | inactive | inactive | inactive | 30.6 µM (active) | inactive
14 | CCOC(=O)N(C)N=O | inactive | inactive | inactive | inactive | inactive | inactive | inactive | inactive
15 | COc1ccccc1OC | inactive | inactive | inactive | inactive | inactive | inactive | inactive | inactive
16 | CCN[C@H](C)Cc1cccc(C(F)(F)F)c1 | inactive | inactive | inactive | inactive | inactive | inactive | inactive | inactive
17 | OCC(Cl)CCl (centres undefined) | inactive | inactive | inactive | inactive | inactive | inactive | inactive | inactive
18 | CCOC1Oc2ccc(OS(C)(=O)=O)cc2C1(C)C (centres undefined) | inactive | inactive | inactive | inactive | inactive | inactive | 21.5 µM (active) | inactive
19 | CCC(=O)c1ccc(Cl)cc1 | inactive | inactive | inactive | inactive | inactive | inactive | inactive | inactive

Row | Structure (SMILES) | outcome [1] | Potency [2] | outcome [3] | Potency [4] | outcome [5] | Potency [6] | Potency [7] | Potency [8]
20 | CCCCCCCCBr | inactive | inactive | inactive | inactive | inactive | inactive | inactive | inactive
21 | COc1ccc(C=O)cc1O | inactive | inactive | inactive | inactive | inactive | inactive | inactive | inactive
22 | CN(C)CCc1c[nH]c2cccc(OP(=O)(O)O)c12 | inactive | inactive | inactive | inactive | inactive | inactive | inactive | inactive
23 | CCCCCCCC(=O)Cl | inactive | inactive | inactive | 49 µM (active) | inactive | inactive | 61.6 µM (active) | inactive
24 | O=[N+]([O-])CCO | inactive | inactive | inactive | inactive | inactive | inactive | inactive | inactive
25 | O=C(NC(=O)c1c(F)cccc1F)Nc1cc(Cl)c(F)c(Cl)c1F | inactive | inactive | inactive | inactive | inactive | inactive | inactive | inactive
26 | CCNc1nc(Cl)nc(NC(C)(C)C)n1 | inactive | inactive | inactive | inactive | inactive | inactive | 30.6 µM (active) | inactive
27 | CCOC(=O)COc1ccc(Cl)cc1Cl | inactive | inactive | inactive | inactive | inactive | inactive | inactive | inactive
28 | [O-][Br+2]([O-])O | inactive | inactive | inactive | inactive | inactive | inactive | inactive | inactive
29 | CC(C)C(C)(N)C#N (centres undefined) | inactive | inactive | inactive | inactive | inactive | inactive | inactive | inactive
30 | CN(C)CCN(C)C | inactive | inactive | inactive | inactive | inactive | inactive | inactive | inactive
31 | CC(C)(C)NC[C@H](O)c1ccc(O)cc1Cl | inactive | inactive | inactive | inactive | inactive | inactive | inactive | inactive
32 | CC(C)N(Cc1ccccc1)C(=O)C(C)(C)C | inactive | inactive | inactive | inactive | inactive | inactive | inactive | inactive
33 | C#CCOC(=O)/C=C(C)/C=C/CC(C)CCCC(C)C (centres undefined) | inactive | inactive | inactive | inactive | inactive | inactive | inactive | inactive
34 | C/C(=N\NC(=O)Nc1cc(F)cc(F)c1)c1ncccc1C(=O)O | inactive | inactive | inactive | inactive | inactive | inactive | inactive | inactive
35 | C=CC1(C)OC(=O)N(c2cc(Cl)cc(Cl)c2)C1=O (centres undefined) | inactive | inactive | inactive | inactive | inactive | inactive | 60.8 µM (active) and 54.5 µM (active) | inactive
36 | BrCc1ccc(Br)cc1 | inactive | inactive | inactive | inactive | inactive | inactive | inactive | 71 µM (active)
37 | CCCCOC(C)=O | inactive | inactive | inactive | inactive | inactive | inactive | inactive | inactive
38 | C(COCC1CO1)OCC1CO1 (centres undefined) | inactive | inactive | inactive | inactive | inactive | inactive | 48.6 µM (active) | inactive

— PubChem BioAssay (Tox21)
